RBX1-CUL1 inh = blocks human RBX1-Cullin-1 di-ubiquitin formation. inhibition, % at 10 µM. in vitro K48 di-Ub FRET, acceptor:donor ratio, 45 min. AID 1347404. P62877+Q13616. 0.6% of 140,000 active; in the data active means inhibition above about 25%
Target sequence (P62877 whole entry, looked up): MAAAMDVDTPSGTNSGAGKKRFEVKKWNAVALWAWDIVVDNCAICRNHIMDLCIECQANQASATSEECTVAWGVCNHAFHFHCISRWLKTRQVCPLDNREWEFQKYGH
Target sequence (Q13616 whole entry, looked up): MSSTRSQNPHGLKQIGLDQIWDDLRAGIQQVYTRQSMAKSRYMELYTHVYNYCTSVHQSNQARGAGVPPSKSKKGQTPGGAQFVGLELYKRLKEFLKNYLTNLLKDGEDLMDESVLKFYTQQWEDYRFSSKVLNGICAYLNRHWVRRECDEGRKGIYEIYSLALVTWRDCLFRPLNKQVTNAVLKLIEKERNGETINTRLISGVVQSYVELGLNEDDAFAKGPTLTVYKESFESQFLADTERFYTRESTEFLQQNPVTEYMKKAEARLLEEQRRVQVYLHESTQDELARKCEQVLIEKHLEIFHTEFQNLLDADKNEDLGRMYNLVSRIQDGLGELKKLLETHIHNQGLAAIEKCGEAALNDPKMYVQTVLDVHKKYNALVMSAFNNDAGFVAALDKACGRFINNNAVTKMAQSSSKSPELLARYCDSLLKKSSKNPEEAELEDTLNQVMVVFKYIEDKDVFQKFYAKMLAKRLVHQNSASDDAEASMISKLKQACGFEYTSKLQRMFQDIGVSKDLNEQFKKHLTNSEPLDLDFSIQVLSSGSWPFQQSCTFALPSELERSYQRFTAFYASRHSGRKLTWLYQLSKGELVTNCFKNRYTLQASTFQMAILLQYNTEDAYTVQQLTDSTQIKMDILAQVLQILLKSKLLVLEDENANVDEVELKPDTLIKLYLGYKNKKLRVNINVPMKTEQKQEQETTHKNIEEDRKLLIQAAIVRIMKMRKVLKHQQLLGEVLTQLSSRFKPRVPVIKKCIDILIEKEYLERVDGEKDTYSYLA
Each line names hits and unclear results; the compound was inactive in the other large screens. This is one part of a sample in which hits are shown more often than they occur.

N#CC1=CC2CCCCCCC2=NC1=S (configuration not stated)	none
Clc1ccc(OCCSc2nc3ccccc3[nH]2)cc1	none
CNC(=S)Nc1ccc(C)cc1	none
C=CCOc1ccc(Br)cc1/C=C1/SC(=O)NC1=O	none
Cc1ccc(S(=O)(=O)ON/N=C/c2ccccc2)cc1	none
Cc1ccccc1-n1c(-c2csc(C)c2C)n[nH]c1=S	none
N#CC(C#N)=C/C=C(/Cl)c1ccccc1	none
CCOC(=O)c1cnn(-c2cc(Oc3ccccc3C)ncn2)c1C	none
CCCC(=O)Nc1ccc(C(=O)/C=C/c2ccc(SC)cc2)cc1	none
C#CCOc1cc(Br)c(/C=C2/C(=O)N(c3cccc(C(=O)O)c3)N=C2c2ccccc2)cc1OC	RBX1-CUL1 inh 90
COc1cc(C=C2C(=O)OC(c3ccccc3)OC2=O)cc(Cl)c1O (configuration not stated)	none
O=C1S/C(=C\c2cc(Cl)c(O)c(Cl)c2)C(=O)N1c1cccc(Cl)c1	none
O=S(=O)(c1ccc(-c2ccc(Cl)cc2)cc1)N1CCN(c2ccccc2F)CC1	none
COc1ccc(C)cc1NC(=O)CCNS(=O)(=O)c1cccc2nonc12	none
Cc1ccc(NC(=O)Cn2c(=O)c(C(F)(F)F)nc3ccccc32)cc1C	none
O=C(Nc1ccc2c(c1)C(=O)N(c1ccccc1)C2=O)C1CCCO1 (configuration not stated)	none
CN1c2cccc3cccc(c23)N(C)C1c1cccs1	RBX1-CUL1 inh 78.0
Cc1cc(C)c(NC(=O)c2c(C)nn(-c3ccc(F)cc3)c2-n2cccc2)c(C)c1	none
COc1cc(F)ccc1CN1CCc2[nH]nc(-c3ccccc3)c2C1	none
O=C(CN1CCCCC1)Nc1ccc(Br)cc1F	none
CC(C)(C)NC(=O)c1ccc2c(c1)C(=O)N(C1CCCCC1)C2=O	none
Clc1ccccc1Cn1c(-c2cccs2)nc2ccccc21	none
CC(C(=O)O)N1C(=O)/C(=C/c2ccc3c(c2)OCO3)SC1=S (configuration not stated)	none
CCc1ccc(N=C2NC(=O)/C(=C\c3cc(Cl)c(OCC#N)c(OC)c3)S2)cc1	none
C=CCN(Cc1ccccc1F)C(=O)Nc1ccccc1	none
COc1ccc(C(=O)Nc2ccc3c(c2)C(=O)N(C2CCCCC2)C3=O)cc1	none
Oc1ccc(C(c2c[nH]c3ccccc23)c2c[nH]c3ccccc23)cc1O	none
CC(C)(C)C1(C)OC(=O)C(=Cc2ccc3c(c2)OCO3)C(=O)O1 (configuration not stated)	none
Cc1cccc(-n2c(C)c(C)n3c4c(=O)n(C)c(=O)n(C)c4nc23)c1	RBX1-CUL1 inh 26
CCOC(=O)c1ccc(N2NC(=O)/C(=C/c3cccc(OC(=O)c4cccs4)c3)C2=O)cc1	RBX1-CUL1 inh 67
CCOC(=O)c1c(-c2ccccc2)csc1NC(=O)CSc1cc(C)c2ccccc2n1	none
Cc1ccc(C2c3c(n[nH]c3C)OC(=N)C2C#N)o1 (configuration not stated)	none
O=C1/C(=C/c2ccccc2OCc2ccccc2Cl)C(c2ccccc2)=NN1c1ccc([N+](=O)[O-])cc1	none
Cc1cccc(C(=O)Oc2cccc(NC(=O)Cc3nn(C)c(=O)c4ccccc34)c2)c1	none
COc1cccc(C=C2C(=O)c3ccccc3C2=O)c1OC(C)C	none
COc1ccc(/C=C/C(=O)Nc2ccc(C)c(Cl)c2)cc1OC	none
N#C/C(=C\c1ccc([N+](=O)[O-])o1)c1nc(-c2ccc(F)cc2)cs1	none
CCNC(=O)c1cn(CC(C)C)cc(C(=O)NC2CCCCCC2)c1=O	none
O=C1NC(=S)N(c2ccc(Cl)cc2)C(=O)/C1=C\c1ccc(-c2cccc(C(=O)O)c2)o1	RBX1-CUL1 inh 99.9
CC(=O)Oc1ccc(O)c2c1C(=O)C=CC2=O	RBX1-CUL1 inh 105.0
Cc1cccc(N2C(=O)/C(=C/c3cccn3-c3cccc(C(F)(F)F)c3)C(=O)NC2=S)c1	none
COc1cccc2c1OCC(CN1CC[C@@H](N3CCC(O)CC3)[C@H](O)C1)=C2	none
N#CC1=CC2CCCC2=NC1=S (configuration not stated)	RBX1-CUL1 inh 106
O=C1NC(=S)N=C1Cc1cc(Br)cc(Br)c1O	none
O=C(N/N=C/c1ccc(-c2cccc(C(=O)O)c2)o1)Nc1ccc(Cl)cc1	none
Cc1cc(C)cc(-n2c(C)c(C)n3c4c(=O)n(C)c(=O)n(C)c4nc23)c1	none
O=C1NN(c2cccc(F)c2)C(=O)/C1=C\c1cccc(OC(=O)c2cccs2)c1	RBX1-CUL1 inh 27
CCCN1CCN(CCCNC(=O)c2ccc3c(c2)sc2nc(-c4ccc(OCC)cc4)cn23)CC1	none
CCCCCN=CC1C(=O)N(c2nc3ccccc3s2)N=C1c1ccccc1 (configuration not stated)	none
O=C(O)c1ccc(N2N=C(c3ccccc3)/C(=C/c3ccco3)C2=O)cc1	RBX1-CUL1 inh 33
O=C1NN(c2cccc(Br)c2)C(=O)/C1=C\c1cccc(OC(=O)c2cccs2)c1	RBX1-CUL1 inh 87
COc1ccccc1NC(=O)C1C(C)=Nc2nc(SCc3ccccc3F)nn2C1c1ccncc1 (configuration not stated)	none
CC(C)(C)c1ccc(C2CC2C(=O)N/N=C\C=C\c2ccccc2[N+](=O)[O-])cc1 (configuration not stated)	none
